Experimental data from the supplement of paper PMC10849652.
Targets with a hit are over-represented here; the source holds about 8,800 in all. About 0.5% of all pairs of compound and target were hits.

Key:
Assay in all cases: log2 fold change, soluble protein after heating vs DMSO (PISA); higher = thermal stabilisation; K562 lysate, 10 uM; active = over 0.2 and 3.5 SD of the protein, either way, in both replicates (recomputed)
lapatinib = compound: CS(=O)(=O)CCNCc1ccc(-c2ccc3ncnc(Nc4ccc(OCc5cccc(F)c5)c(Cl)c4)c3c2)o1 [lapatinib]
Outline: (§1)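 K562 pellets were dounce-homogenised in PBS pH 7.4 containing 1 mM MgCl2, and the crude extract, at 1 mg/mL protein, was exposed to 10 μM compound for 30 min. Aliquots were heated for 3 min across 48°C-58°C, pooled, brought to 0.5% NP-40 at 4°C and spun at 21,000xg for 90 min, with the supernatant taken as soluble protein. TMTpro 16plex LC-MS/MS with equalised channel sums quantified that protein. Values are log-two fold changes in thermal stability relative to solvent controls, taken from duplicates.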

pictilisib = compound: CS(=O)(=O)N1CCN(Cc2cc3nc(-c4cccc5[nH]ncc45)nc(N4CCOCC4)c3s2)CC1 [pictilisib]
Outline: as §1

crizotinib = compound: C[C@@H](Oc1cc(-c2cnn(C3CCNCC3)c2)cnc1N)c1c(Cl)ccc(F)c1Cl [crizotinib]
Outline: as §1

[1] = compound: C[C@H](C1=CC=C(C=C1)C(=O)NC2=C3C=CNC3=NC=C2)N
Outline: as §1

duvelisib = compound: C[C@H](Nc1ncnc2nc[nH]c12)c1cc2cccc(Cl)c2c(=O)n1-c1ccccc1 [duvelisib]
Outline: as §1

gandotinib = compound: Cc1cc(Nc2cc(CN3CCOCC3)c3nc(C)c(Cc4ccc(Cl)cc4F)n3n2)n[nH]1 [gandotinib]
Outline: as §1

tozasertib = compound: Cc1cc(Nc2cc(N3CCN(C)CC3)nc(Sc3ccc(NC(=O)C4CC4)cc3)n2)n[nH]1 [tozasertib]
Outline: as §1

doramapimod = compound: Cc1ccc(-n2nc(C(C)(C)C)cc2NC(=O)Nc2ccc(OCCN3CCOCC3)c3ccccc23)cc1 [doramapimod]
Outline: as §1

bafetinib = compound: Cc1ccc(NC(=O)c2ccc(CN3CC[C@H](N(C)C)C3)c(C(F)(F)F)c2)cc1Nc1nccc(-c2cncnc2)n1 [bafetinib]
Outline: as §1

[2] = compound: Cc1cccc(CC(=O)N2CCc3c2ccc(-c2cn(C)c4ncnc(N)c24)c3F)n1
Outline: as §1

nilotinib = compound: Cc1cn(-c2cc(NC(=O)c3ccc(C)c(Nc4nccc(-c5cccnc5)n4)c3)cc(C(F)(F)F)c2)cn1 [nilotinib]
Outline: as §1

[3] = compound: Cc1nc(Nc2n[nH]c3c2CN(C(=O)N[C@H](CN(C)C)c2ccccc2)C3(C)C)c2sccc2n1
Outline: as §1

dasatinib = compound: Cc1nc(Nc2ncc(C(=O)Nc3c(C)cccc3Cl)s2)cc(N2CCN(CCO)CC2)n1 [dasatinib]
Outline: as §1

[4] = compound: Cc1ncc(-c2ccnc(Nc3ccc(S(C)(=O)=O)cc3)n2)n1C(C)C
Outline: as §1

[5] = compound: Cn1cc(-c2ccc3c(c2)CCN3C(=O)Cc2cccc(C(F)(F)F)c2)c2c(N)ncnc21
Outline: as §1

quisinostat = compound: Cn1cc(CNCC2CCN(c3ncc(C(=O)NO)cn3)CC2)c2ccccc21 [quisinostat]
Outline: as §1

tipifarnib = compound: Cn1cncc1[C@@](N)(c1ccc(Cl)cc1)c1ccc2c(c1)c(-c1cccc(Cl)c1)cc(=O)n2C [tipifarnib]
Outline: as §1

[6] = compound: NC(=O)Nc1cc(-c2cccc(F)c2)sc1C(=O)N[C@H]1CCCNC1
Outline: as §1

[7] = compound: NC(=O)c1cnc(N[C@@H]2CCCC[C@@H]2N)nc1Nc1cccc(-n2nccn2)c1
Outline: as §1

[8] = compound: NC1(c2ccc(-c3nc4ccn5c(=O)[nH]nc5c4cc3-c3ccccc3)cc2)CCC1
Outline: as §1

Measured: log2 fold change

SEC62 (UniProt Q99442)
inactive: lapatinib 0.028 | pictilisib -0.029 | crizotinib 0.011 | [1] 0.231 | duvelisib 0 | gandotinib -0.07 | tozasertib -0.024 | doramapimod 0.002 | bafetinib 0.029 | [2] -0.072 | nilotinib 0.013 | [3] -0.032 | dasatinib 0.01 | [4] -0.038 | [5] -0.011 | quisinostat 0.083 | tipifarnib -0.055 | [6] -0.045 | [7] -0.007 | [8] -0.01

RPS6KA3 (UniProt P51812)
inactive: lapatinib -0.089 | pictilisib 0.223 | crizotinib -0.012 | [1] -0.037 | duvelisib -0.016 | gandotinib 0.156 | tozasertib 0.363 | doramapimod -0.057 | bafetinib -0.077 | [2] -0.083 | nilotinib -0.02 | [3] 0.17 | dasatinib -0.065 | [4] 0.039 | [5] 0.031 | quisinostat -0.046 | tipifarnib -0.023 | [6] 0.133 | [7] 0.09 | [8] 0.005

RECQL5 (UniProt O94762)
inactive: lapatinib 0.277 | pictilisib 0.06 | crizotinib 0.049 | [1] 0.084 | duvelisib 0.029 | gandotinib -0.15 | tozasertib 0.031 | doramapimod -0.008 | bafetinib -0.062 | [2] -0.09 | nilotinib -0.026 | [3] 0.057 | dasatinib 0.023 | [4] 0.011 | [5] -0.04 | quisinostat -0.013 | tipifarnib -0.064 | [6] 0.034 | [7] 0.343 | [8] 0.049

RAB1B (UniProt Q9H0U4)
UniProt Q9H0U4, sequence (Q9H0U4 whole entry, looked up): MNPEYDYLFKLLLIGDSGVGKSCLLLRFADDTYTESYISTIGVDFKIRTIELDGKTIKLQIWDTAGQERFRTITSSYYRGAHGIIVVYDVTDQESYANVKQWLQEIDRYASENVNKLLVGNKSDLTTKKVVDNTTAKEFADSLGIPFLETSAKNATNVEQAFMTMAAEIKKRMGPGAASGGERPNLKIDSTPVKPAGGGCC
active: [1] -0.35 | [2] 0.242
inactive: lapatinib 0.021 | pictilisib 0.053 | crizotinib 0.031 | duvelisib 0.033 | gandotinib 0.156 | tozasertib 0.011 | doramapimod -0.052 | bafetinib -0.038 | nilotinib 0.016 | [3] 0.003 | dasatinib -0.058 | [4] -0.029 | [5] -0.001 | quisinostat 0.016 | tipifarnib -0.04 | [6] -0.052 | [7] -0.041 | [8] 0.002

RBM42 (UniProt Q9BTD8)
active: doramapimod 0.216
inactive: lapatinib 0.05 | pictilisib 0.049 | crizotinib 0.01 | [1] 0.026 | duvelisib -0.032 | gandotinib 0.04 | tozasertib -0.001 | bafetinib 0.083 | [2] -0.01 | nilotinib 0.102 | [3] -0.039 | dasatinib -0.021 | [4] 0.009 | [5] -0.039 | quisinostat -0.033 | tipifarnib 0.073 | [6] -0.022 | [7] -0.049 | [8] 0.004

RAF1 isoform 2 (UniProt P04049)
inactive: lapatinib 0.077 | pictilisib 0.014 | crizotinib -0.047 | [1] 0.046 | duvelisib -0.014 | gandotinib -0.118 | tozasertib 0.025 | doramapimod 0.025 | bafetinib -0.004 | [2] -0.016 | nilotinib 0.054 | [3] -0.005 | dasatinib 0.169 | [4] -0.094 | [5] -0.022 | quisinostat -0.06 | tipifarnib -0.036 | [6] 0.063 | [7] -0.021 | [8] -0.008

RALGAPA1 isoform 6 (UniProt Q6GYQ0)
UniProt Q6GYQ0, sequence (Q6GYQ0 whole entry, looked up): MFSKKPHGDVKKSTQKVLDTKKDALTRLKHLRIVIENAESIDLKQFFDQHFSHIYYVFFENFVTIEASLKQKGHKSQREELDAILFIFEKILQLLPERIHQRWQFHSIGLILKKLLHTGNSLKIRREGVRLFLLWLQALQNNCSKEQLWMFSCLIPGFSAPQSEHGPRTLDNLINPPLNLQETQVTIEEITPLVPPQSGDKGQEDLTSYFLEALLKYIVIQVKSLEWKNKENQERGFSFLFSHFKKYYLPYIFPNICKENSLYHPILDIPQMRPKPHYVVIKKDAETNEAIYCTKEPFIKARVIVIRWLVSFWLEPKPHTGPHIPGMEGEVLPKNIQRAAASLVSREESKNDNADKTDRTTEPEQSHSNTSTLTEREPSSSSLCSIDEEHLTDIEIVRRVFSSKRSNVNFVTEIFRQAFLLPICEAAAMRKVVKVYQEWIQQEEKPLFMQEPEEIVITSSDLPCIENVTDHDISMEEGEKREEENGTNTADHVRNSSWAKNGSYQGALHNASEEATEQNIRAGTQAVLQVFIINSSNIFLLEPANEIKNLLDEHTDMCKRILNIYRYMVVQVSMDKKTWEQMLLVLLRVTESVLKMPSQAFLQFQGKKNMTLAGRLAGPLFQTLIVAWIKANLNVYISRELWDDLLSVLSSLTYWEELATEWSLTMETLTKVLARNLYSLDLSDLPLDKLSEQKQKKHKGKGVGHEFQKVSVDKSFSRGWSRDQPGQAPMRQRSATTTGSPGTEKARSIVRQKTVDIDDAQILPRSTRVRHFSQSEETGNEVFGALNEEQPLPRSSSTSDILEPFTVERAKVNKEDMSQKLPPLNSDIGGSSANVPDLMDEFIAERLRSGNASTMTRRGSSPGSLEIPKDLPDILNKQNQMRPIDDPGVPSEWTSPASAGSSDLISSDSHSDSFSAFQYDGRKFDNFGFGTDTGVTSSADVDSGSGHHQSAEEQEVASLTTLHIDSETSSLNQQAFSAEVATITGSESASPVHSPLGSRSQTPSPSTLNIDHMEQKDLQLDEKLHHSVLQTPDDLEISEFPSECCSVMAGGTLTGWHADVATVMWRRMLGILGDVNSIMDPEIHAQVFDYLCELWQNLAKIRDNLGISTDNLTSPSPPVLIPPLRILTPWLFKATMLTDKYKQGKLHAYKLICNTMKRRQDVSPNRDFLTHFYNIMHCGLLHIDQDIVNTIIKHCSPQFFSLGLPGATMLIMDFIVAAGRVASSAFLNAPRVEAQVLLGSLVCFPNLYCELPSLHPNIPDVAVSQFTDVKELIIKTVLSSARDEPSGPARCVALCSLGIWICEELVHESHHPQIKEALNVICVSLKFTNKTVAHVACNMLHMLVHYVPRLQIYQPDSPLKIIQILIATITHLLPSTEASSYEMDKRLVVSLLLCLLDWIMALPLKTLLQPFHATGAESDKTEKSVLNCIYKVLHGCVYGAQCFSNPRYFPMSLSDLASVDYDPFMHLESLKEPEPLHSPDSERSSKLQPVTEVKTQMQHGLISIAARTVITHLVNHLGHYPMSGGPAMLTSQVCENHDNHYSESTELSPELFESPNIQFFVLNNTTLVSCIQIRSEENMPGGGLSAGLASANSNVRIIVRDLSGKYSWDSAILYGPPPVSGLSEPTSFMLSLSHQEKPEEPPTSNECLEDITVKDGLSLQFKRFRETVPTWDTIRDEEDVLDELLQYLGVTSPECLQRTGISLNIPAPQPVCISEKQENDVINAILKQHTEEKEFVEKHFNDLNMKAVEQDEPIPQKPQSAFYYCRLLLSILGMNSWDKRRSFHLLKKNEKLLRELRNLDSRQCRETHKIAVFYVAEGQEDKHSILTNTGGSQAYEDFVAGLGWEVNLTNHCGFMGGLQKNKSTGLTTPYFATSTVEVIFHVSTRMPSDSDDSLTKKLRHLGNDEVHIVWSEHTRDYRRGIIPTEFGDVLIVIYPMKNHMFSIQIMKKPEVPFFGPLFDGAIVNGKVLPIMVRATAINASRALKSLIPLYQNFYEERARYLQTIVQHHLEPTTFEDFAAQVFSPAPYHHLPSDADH
inactive: lapatinib -0.075 | pictilisib -0.157 | crizotinib 0.036 | duvelisib 0.074 | gandotinib 0.257 | tozasertib -0.006 | doramapimod 0.062 | bafetinib -0.026 | [2] 0.321 | nilotinib -0.05 | [3] -0.044 | dasatinib -0.018 | [4] -0.066 | [5] 0.071 | quisinostat -0.15 | tipifarnib 0.019 | [6] 0.039 | [7] 0.052 | [8] -0.08
active: [1] -0.28

RAD50 isoform 2 (UniProt Q92878)
UniProt Q92878, sequence (Q92878 whole entry, looked up): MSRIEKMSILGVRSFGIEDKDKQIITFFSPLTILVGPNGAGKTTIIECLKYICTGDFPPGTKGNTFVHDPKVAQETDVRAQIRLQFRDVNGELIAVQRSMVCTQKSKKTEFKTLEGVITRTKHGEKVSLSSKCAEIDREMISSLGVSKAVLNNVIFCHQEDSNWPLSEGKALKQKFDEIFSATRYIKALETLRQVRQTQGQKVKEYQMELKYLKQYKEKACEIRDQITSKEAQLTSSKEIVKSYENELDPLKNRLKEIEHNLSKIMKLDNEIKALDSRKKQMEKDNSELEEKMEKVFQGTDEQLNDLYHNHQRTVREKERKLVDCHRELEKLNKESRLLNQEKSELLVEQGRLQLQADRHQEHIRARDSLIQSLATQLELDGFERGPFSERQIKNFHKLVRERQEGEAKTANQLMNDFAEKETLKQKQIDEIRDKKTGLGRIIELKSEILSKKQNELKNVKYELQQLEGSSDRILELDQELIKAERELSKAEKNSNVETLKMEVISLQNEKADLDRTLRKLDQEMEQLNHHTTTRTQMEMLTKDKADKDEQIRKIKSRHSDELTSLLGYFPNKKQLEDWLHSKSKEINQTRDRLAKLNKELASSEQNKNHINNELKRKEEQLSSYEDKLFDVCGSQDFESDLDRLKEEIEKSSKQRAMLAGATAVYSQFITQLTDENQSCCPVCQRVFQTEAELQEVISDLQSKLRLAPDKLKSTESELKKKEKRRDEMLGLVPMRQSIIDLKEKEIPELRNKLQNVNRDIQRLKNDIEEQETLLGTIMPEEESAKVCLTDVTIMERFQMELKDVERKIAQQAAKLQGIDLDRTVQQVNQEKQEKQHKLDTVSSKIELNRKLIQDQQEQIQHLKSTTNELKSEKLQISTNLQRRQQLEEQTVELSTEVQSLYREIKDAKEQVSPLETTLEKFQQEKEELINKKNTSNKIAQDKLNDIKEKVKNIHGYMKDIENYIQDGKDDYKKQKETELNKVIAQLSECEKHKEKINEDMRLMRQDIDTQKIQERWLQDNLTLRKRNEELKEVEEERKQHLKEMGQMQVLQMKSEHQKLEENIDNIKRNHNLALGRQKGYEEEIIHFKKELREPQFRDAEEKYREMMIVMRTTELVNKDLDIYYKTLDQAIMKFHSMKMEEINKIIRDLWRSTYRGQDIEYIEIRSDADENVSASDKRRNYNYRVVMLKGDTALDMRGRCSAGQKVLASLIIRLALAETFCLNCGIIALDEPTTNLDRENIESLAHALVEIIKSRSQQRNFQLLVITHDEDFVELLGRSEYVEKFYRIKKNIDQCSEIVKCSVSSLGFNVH
inactive: lapatinib -0.012 | pictilisib -0.001 | crizotinib -0.025 | [1] 0.007 | duvelisib -0.019 | gandotinib -0.07 | tozasertib 0.011 | doramapimod -0.003 | bafetinib -0.004 | [2] 0.006 | nilotinib -0.004 | [3] 0.016 | dasatinib -0.042 | [4] -0.003 | [5] 0.026 | quisinostat -0.031 | tipifarnib -0.02 | [6] 0.016 | [7] 0.005 | [8] 0.001

RIPK1 (UniProt Q13546)
UniProt Q13546, sequence (Q13546 whole entry, looked up): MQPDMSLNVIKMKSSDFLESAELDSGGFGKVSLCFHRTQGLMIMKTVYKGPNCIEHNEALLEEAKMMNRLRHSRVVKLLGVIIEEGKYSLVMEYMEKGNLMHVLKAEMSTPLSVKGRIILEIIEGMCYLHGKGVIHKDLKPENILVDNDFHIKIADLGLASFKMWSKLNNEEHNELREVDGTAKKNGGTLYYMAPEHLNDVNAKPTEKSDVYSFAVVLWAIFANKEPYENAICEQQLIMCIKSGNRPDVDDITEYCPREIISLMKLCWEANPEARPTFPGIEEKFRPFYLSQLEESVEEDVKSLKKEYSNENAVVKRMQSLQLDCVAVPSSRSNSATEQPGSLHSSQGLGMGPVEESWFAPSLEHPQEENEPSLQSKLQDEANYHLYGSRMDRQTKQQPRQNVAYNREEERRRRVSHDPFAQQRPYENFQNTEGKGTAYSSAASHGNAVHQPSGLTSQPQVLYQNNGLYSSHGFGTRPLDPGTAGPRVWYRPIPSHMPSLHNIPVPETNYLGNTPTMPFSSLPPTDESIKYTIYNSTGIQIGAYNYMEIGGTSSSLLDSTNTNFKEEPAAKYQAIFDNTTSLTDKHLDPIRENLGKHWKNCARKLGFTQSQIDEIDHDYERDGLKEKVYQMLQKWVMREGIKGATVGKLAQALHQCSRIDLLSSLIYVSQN
inactive: lapatinib 0.006 | pictilisib -0.002 | crizotinib 0.061 | [1] -0.026 | duvelisib -0.05 | doramapimod 0.038 | bafetinib 0.007 | nilotinib -0.053 | [3] -0.014 | dasatinib 0.087 | quisinostat -0.074 | tipifarnib -0.064 | [6] 0.015 | [7] 0.01 | [8] -0.047
active: gandotinib 0.256 | tozasertib 0.326 | [2] 0.755 | [4] 0.248 | [5] 0.723

SEC13 isoform 3 (UniProt P55735)
UniProt P55735, sequence (P55735 whole entry, looked up): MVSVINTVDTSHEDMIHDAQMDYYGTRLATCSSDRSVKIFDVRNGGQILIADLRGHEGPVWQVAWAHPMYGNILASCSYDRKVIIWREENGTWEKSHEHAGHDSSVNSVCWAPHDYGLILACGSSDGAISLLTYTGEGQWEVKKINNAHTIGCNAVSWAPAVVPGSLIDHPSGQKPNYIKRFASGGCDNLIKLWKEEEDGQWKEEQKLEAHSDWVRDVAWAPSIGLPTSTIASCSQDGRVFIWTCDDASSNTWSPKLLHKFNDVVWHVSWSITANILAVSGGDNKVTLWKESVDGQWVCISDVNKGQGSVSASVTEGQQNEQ
inactive: lapatinib 0 | pictilisib 0.023 | crizotinib 0.058 | duvelisib 0.02 | gandotinib -0.076 | tozasertib 0.01 | doramapimod -0.031 | bafetinib -0.016 | [2] -0.068 | nilotinib -0.02 | [3] 0.038 | dasatinib -0.01 | [4] 0.031 | [5] 0.02 | quisinostat 0.079 | tipifarnib -0.014 | [6] 0.006 | [7] 0.006 | [8] -0.006
active: [1] 0.417

RETSAT (UniProt Q6NUM9)
active: quisinostat -0.485
inactive: lapatinib 0.056 | pictilisib -0.048 | crizotinib -0.329 | [1] -0.159 | duvelisib 0.039 | gandotinib 0.167 | tozasertib -0.024 | doramapimod 0.006 | bafetinib -0.097 | [2] 0.391 | dasatinib -0.1 | [5] -0.058 | [6] 0.152 | [7] -0.005 | [8] -0.051

RFC2 (UniProt P35250)
UniProt P35250, sequence (P35250 whole entry, looked up): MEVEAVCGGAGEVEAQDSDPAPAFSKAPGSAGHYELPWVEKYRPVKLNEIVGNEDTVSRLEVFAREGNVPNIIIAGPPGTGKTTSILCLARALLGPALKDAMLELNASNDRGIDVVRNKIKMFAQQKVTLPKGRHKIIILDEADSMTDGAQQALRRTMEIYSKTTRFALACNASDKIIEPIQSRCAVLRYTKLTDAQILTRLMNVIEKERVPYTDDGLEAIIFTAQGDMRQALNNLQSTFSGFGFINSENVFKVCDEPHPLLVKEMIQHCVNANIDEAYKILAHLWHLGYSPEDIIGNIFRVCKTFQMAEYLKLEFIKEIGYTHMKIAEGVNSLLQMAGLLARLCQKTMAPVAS
inactive: lapatinib -0.004 | pictilisib 0.015 | crizotinib -0.046 | [1] -0.025 | duvelisib 0.025 | gandotinib -0.007 | tozasertib 0.005 | doramapimod 0.042 | bafetinib -0.074 | [2] 0.041 | nilotinib 0.005 | [3] -0.018 | dasatinib -0.027 | [4] -0.012 | [5] 0.062 | quisinostat -0.04 | tipifarnib -0.014 | [6] 0.036 | [7] 0.014 | [8] -0.05
